# Article PMC7862700, “An all-to-all approach to the identification of sequence-specific readers for epigenetic DNA modifications on cytosine”
# Key:
# Assay in all cases: DAPPL (digital affinity profiling via proximity ligation, sequencing); 10 mM Tris-HCl pH 7.5, 50 mM NaCl, 1 mM DTT, 4% glycerol, room temperature, 30 min; GST-TFs on glutathione beads, 16-mer random dsDNA library, 0.1% formaldehyde crosslink after washing; high values mean tight binding
# Details in all cases: protein: recombinant; tags: N-terminal GST; dsDNA, one strand shown
# FLI1 = biological target: T1, FLI1 (Homo sapiens, UniProt Q01543 1-452)
# T1 sequence: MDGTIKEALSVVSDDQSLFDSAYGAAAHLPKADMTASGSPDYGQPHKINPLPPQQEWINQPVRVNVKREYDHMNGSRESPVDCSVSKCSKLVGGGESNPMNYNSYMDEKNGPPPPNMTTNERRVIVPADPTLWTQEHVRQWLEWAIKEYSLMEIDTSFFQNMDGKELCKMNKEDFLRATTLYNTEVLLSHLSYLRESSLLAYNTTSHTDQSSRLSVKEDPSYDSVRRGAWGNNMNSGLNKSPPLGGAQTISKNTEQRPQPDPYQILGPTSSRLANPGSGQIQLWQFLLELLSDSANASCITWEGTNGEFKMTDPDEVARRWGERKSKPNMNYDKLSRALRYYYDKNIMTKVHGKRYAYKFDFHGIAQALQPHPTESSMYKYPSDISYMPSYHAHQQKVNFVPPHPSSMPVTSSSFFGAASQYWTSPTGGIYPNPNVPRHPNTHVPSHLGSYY
# Method in brief: (§1)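 Binding signal is each hexamer's read frequency for a factor divided by its frequency in the tag-only sample. The factors were GST-fused human transcription factors from yeast, captured on glutathione beads, DNA-barcoded and pooled with that sample. Pools were incubated with 200 nmole of a random double-stranded 16-mer DNA library in Tris/NaCl/DTT/glycerol buffer at room temperature for 30 min, then washed, crosslinked with 0.1% formaldehyde, proximity-ligated with BsaI/T4 ligase (1 h, 37 °C), PCR-amplified and sequenced on an Illumina NextSeq500.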
# ELK1 = biological target: T2, ELK1 (Homo sapiens, UniProt P19419 1-428)
# T2 sequence: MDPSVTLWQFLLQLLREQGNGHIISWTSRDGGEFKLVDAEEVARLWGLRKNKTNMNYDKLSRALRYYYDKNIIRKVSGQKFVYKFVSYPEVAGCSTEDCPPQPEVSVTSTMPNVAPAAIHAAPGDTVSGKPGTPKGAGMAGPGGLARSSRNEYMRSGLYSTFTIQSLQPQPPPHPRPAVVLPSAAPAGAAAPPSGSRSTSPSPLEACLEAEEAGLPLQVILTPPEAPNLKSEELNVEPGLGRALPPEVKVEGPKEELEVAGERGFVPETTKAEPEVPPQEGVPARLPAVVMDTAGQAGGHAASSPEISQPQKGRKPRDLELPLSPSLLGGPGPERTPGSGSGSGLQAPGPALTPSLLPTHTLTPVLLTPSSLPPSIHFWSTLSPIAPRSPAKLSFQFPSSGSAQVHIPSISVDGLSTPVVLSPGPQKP
# Method in brief: as §1
# GABPA = biological target: T3, GABPA (Homo sapiens, UniProt Q06546 1-454)
# T3 sequence: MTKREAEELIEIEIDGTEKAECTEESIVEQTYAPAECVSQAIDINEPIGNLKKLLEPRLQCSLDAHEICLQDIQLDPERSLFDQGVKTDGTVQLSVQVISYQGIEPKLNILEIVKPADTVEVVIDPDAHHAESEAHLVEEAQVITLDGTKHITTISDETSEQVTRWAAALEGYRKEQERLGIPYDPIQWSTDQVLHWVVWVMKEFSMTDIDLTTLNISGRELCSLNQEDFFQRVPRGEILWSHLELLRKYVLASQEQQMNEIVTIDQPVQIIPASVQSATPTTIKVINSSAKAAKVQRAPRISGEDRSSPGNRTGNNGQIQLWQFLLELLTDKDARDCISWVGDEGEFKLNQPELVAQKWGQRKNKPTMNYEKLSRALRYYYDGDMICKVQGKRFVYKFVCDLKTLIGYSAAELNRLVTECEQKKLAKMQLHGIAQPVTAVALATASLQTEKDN
# Method in brief: as §1
# ERG = biological target: T4, ERG (Homo sapiens, UniProt P11308 1-479)
# T4 sequence: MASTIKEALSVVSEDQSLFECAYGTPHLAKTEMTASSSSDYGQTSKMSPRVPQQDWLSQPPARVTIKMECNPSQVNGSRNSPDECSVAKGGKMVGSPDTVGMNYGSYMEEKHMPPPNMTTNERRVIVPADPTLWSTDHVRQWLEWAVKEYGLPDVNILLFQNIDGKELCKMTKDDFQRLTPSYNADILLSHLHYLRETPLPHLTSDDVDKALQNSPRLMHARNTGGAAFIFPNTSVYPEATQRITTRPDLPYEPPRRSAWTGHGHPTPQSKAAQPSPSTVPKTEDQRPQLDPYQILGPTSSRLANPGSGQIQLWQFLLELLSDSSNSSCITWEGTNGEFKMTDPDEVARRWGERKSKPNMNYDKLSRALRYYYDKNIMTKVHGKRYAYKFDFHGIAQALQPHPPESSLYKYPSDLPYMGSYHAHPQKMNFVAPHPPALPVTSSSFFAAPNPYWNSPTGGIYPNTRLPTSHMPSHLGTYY
# Method in brief: as §1
# ELF1 = ELF1 (Homo sapiens, UniProt P32519 1-619)
# Sequence of ELF1 (P32519 whole entry): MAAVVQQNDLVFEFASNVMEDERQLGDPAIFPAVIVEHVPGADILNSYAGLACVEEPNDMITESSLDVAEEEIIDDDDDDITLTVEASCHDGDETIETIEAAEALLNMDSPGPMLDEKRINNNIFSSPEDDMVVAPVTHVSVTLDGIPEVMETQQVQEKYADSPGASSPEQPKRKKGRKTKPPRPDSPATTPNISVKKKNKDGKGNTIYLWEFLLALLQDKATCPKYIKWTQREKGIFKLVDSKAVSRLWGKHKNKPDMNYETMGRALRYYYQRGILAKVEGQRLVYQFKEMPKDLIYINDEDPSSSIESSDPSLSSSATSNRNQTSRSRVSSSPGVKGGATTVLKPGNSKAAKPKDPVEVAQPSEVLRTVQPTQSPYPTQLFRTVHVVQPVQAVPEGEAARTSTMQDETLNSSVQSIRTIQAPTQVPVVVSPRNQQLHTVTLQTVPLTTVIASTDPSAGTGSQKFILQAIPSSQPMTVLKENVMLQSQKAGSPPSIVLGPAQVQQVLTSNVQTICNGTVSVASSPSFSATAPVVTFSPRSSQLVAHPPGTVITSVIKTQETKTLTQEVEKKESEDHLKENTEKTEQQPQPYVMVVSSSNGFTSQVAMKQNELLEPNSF
# Method in brief: as §1
# EHF = biological target: T5, EHF (Homo sapiens, UniProt Q9NZC4 1-300)
# T5 sequence: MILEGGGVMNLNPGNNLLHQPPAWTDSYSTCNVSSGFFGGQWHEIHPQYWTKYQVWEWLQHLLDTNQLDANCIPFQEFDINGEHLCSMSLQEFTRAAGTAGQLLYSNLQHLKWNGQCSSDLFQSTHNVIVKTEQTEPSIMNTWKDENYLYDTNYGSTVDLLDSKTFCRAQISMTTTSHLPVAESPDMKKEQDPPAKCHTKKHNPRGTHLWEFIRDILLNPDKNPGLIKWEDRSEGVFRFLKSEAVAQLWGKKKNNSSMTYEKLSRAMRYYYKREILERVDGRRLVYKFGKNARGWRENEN
# Method in brief: as §1
# SPI1 = SPI1 (Homo sapiens, UniProt P17947 1-270)
# Method in brief: as §1
# SPIB = SPIB (Homo sapiens, UniProt Q01892 1-262)
# Sequence of SPIB (Q01892 whole entry): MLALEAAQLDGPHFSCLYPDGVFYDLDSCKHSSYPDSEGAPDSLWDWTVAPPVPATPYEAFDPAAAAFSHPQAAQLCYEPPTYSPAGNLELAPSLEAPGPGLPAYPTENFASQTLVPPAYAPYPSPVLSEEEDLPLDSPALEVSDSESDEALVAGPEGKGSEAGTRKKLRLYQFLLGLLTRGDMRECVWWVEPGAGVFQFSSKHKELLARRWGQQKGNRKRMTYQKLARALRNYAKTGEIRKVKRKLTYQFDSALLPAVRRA
# Method in brief: as §1
# ETV5 = ETV5 (Homo sapiens, UniProt P41161 1-510)
# Sequence of ETV5 (P41161 whole entry): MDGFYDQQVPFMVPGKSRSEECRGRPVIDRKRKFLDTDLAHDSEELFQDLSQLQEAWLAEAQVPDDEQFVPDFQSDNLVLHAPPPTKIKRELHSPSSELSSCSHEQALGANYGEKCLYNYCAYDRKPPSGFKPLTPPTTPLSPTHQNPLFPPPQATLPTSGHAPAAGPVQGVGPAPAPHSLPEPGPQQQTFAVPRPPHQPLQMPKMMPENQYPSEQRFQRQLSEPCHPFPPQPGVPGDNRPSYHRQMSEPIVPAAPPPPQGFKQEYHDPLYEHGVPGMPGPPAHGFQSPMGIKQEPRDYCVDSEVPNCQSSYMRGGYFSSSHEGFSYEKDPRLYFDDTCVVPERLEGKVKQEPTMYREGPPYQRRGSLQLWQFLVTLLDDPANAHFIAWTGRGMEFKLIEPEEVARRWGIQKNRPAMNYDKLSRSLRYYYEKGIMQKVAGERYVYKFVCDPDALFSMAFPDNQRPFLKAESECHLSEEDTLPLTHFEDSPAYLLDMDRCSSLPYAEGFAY
# Method in brief: as §1
# ELF4 = ELF4 (Homo sapiens, UniProt Q99607 1-663)
# Sequence of ELF4 (Q99607 whole entry): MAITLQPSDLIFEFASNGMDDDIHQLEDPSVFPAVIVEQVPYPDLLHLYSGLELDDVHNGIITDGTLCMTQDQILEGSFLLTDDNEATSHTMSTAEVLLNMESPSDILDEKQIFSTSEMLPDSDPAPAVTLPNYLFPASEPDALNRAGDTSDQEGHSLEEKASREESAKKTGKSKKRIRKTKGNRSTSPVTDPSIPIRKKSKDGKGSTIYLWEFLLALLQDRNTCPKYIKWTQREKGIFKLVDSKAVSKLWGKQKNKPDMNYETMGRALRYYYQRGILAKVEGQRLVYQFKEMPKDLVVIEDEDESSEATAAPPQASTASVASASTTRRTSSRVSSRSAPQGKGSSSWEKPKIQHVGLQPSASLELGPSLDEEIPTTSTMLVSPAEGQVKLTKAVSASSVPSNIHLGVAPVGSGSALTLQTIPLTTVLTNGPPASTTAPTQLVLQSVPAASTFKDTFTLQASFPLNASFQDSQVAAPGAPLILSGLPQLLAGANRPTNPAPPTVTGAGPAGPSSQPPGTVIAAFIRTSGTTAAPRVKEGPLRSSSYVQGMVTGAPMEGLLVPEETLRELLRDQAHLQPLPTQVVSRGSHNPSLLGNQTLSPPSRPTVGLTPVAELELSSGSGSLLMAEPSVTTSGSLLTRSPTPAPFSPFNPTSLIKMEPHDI
# Method in brief: as §1
# ETV2 = biological target: T6, ETV2 (Homo sapiens, UniProt O00321 1-342)
# T6 sequence: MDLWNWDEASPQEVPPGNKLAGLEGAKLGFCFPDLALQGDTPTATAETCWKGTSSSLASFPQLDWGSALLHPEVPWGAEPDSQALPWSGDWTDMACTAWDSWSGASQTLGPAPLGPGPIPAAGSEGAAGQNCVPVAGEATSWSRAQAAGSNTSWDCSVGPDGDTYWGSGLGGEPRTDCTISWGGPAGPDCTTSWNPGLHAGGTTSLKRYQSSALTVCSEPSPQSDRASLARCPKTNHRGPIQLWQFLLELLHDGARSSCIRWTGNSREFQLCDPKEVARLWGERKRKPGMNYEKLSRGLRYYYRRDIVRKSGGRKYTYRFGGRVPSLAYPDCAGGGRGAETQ
# Method in brief: as §1
# ELF3 = biological target: T7, ELF3 (Homo sapiens, UniProt P78545 1-371)
# T7 sequence: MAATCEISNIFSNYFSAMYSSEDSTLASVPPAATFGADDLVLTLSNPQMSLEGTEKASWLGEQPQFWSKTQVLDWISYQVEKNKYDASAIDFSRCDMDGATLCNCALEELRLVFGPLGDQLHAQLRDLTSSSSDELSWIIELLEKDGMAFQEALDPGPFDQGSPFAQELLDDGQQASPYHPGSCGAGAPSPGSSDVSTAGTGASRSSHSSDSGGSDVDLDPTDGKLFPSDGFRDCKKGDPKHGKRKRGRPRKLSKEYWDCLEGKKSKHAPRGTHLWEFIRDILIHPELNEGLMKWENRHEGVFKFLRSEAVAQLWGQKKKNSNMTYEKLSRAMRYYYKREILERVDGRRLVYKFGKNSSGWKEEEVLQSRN
# Method in brief: as §1
# ETV1 = ETV1 (Homo sapiens, UniProt P50549 1-477)
# Sequence of ETV1 (P50549 whole entry): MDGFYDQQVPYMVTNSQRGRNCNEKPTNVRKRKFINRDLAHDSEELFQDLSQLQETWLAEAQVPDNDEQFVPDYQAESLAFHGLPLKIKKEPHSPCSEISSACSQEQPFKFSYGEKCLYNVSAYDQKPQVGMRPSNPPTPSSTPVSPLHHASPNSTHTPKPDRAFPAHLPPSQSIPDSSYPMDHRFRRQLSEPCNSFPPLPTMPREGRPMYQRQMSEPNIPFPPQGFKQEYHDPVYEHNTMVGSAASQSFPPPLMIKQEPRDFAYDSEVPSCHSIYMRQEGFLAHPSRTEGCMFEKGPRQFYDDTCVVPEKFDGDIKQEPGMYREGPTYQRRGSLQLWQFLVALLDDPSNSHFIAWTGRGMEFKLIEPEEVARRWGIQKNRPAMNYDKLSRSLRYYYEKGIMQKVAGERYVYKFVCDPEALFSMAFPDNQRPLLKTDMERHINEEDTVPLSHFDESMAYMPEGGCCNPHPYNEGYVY
# Method in brief: as §1
# ERF = biological target: T8, ERF (Homo sapiens, UniProt P50548 1-548)
# T8 sequence: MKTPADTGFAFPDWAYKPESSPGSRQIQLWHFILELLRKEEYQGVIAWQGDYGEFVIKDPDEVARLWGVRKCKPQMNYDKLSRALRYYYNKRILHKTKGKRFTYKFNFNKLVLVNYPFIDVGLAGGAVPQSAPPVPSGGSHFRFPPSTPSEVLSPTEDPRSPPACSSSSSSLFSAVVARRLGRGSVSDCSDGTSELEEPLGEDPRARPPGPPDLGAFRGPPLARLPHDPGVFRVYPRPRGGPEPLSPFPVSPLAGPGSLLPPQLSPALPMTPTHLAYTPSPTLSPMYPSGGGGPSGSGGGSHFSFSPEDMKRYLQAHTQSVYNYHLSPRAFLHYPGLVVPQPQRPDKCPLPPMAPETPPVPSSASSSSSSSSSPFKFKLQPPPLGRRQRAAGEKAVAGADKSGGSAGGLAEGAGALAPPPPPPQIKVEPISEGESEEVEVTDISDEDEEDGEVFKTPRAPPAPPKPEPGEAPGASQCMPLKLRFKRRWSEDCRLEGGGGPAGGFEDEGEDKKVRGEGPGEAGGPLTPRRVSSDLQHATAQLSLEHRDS
# Method in brief: as §1
# ETV3L = biological target: T9, ETV3L (Homo sapiens, UniProt Q6ZN32 1-361)
# T9 sequence: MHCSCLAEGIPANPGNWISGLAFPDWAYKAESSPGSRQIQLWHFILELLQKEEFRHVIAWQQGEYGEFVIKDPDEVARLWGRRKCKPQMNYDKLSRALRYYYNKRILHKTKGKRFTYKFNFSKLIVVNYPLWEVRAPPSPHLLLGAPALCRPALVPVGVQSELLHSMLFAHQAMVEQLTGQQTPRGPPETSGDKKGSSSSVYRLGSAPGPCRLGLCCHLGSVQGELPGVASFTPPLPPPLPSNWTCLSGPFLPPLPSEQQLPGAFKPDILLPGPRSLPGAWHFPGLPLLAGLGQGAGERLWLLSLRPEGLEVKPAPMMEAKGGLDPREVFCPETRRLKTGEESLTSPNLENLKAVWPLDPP
# Method in brief: as §1
# ETS2 = biological target: T10, ETS2 (Homo sapiens, UniProt P15036 1-469)
# T10 sequence: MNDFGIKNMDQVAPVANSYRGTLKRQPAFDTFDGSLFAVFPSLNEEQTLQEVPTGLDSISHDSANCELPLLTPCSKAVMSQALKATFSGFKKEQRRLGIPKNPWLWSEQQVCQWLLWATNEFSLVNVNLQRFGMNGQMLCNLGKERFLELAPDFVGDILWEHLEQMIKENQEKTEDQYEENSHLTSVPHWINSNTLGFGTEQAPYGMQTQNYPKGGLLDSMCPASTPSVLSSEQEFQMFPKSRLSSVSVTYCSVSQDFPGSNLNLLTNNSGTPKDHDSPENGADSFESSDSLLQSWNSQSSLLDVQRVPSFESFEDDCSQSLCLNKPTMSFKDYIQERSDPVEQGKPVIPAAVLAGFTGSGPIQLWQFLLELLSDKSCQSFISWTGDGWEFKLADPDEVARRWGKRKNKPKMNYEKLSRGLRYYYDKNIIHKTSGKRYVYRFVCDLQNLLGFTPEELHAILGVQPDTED
# Method in brief: as §1
# ETV7 = biological target: T11, ETV7 (Homo sapiens, UniProt Q9Y603 1-341)
# T11 sequence: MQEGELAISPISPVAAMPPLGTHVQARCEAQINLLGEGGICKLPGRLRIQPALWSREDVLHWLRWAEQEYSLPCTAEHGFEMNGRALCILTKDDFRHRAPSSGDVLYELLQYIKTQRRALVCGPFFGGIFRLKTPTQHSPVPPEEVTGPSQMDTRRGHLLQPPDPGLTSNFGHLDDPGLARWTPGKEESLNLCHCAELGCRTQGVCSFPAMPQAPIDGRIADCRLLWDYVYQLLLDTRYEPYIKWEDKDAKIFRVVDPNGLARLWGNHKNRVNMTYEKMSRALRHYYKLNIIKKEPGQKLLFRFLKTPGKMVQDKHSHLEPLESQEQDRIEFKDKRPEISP
# Method in brief: as §1
# ETV3 = biological target: T12, ETV3 (Homo sapiens, UniProt P41162-2 1-143)
# T12 sequence: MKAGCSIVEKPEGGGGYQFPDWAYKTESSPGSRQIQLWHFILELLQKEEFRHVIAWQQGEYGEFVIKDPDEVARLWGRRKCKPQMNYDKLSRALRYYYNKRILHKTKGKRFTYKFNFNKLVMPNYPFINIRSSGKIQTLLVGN
# Method in brief: as §1
# ETV6 = ETV6 (Homo sapiens, UniProt P41212 1-452)
# Sequence of ETV6 (P41212 whole entry): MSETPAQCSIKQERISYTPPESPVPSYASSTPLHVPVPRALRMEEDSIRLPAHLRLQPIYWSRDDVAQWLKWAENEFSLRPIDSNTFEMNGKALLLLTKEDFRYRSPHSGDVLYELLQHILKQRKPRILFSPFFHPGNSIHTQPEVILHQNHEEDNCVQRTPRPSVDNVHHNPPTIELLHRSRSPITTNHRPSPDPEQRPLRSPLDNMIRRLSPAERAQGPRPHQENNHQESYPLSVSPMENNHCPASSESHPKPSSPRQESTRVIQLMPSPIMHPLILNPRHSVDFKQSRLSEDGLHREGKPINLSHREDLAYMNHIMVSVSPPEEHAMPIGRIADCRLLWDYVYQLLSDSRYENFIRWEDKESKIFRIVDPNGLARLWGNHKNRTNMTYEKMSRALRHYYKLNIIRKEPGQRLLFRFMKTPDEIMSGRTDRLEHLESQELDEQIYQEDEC
# Method in brief: as §1
sequence,measurement,setting,value
TATGTC,binding signal,FLI1,"1.05 fold enrichment (6-mer frequency, TF over GST control)"
same,binding signal,ELK1,"1.05 fold enrichment (6-mer frequency, TF over GST control)"
same,binding signal,GABPA,"1.17 fold enrichment (6-mer frequency, TF over GST control)"
same,binding signal,ERG,"1.08 fold enrichment (6-mer frequency, TF over GST control)"
same,binding signal,ELF1,"1.11 fold enrichment (6-mer frequency, TF over GST control)"
same,binding signal,EHF,"1.02 fold enrichment (6-mer frequency, TF over GST control)"
same,binding signal,SPI1,"1.06 fold enrichment (6-mer frequency, TF over GST control)"
same,binding signal,SPIB,"1.16 fold enrichment (6-mer frequency, TF over GST control)"
same,binding signal,ETV5,"1.07 fold enrichment (6-mer frequency, TF over GST control)"
same,binding signal,ELF4,"1.14 fold enrichment (6-mer frequency, TF over GST control)"
same,binding signal,ETV2,"1.02 fold enrichment (6-mer frequency, TF over GST control)"
same,binding signal,ELF3,"1.06 fold enrichment (6-mer frequency, TF over GST control)"
same,binding signal,ETV1,"1.05 fold enrichment (6-mer frequency, TF over GST control)"
same,binding signal,ERF,"1.08 fold enrichment (6-mer frequency, TF over GST control)"
same,binding signal,ETV3L,"1.16 fold enrichment (6-mer frequency, TF over GST control)"
same,binding signal,ETS2,"1.13 fold enrichment (6-mer frequency, TF over GST control)"
same,binding signal,ETV7,"1.06 fold enrichment (6-mer frequency, TF over GST control)"
same,binding signal,ETV3,"1.13 fold enrichment (6-mer frequency, TF over GST control)"
same,binding signal,ETV6,"1.07 fold enrichment (6-mer frequency, TF over GST control)"
